# Measurements reported in the supplement of paper PMC10646978.
# ± gives the standard deviation.
# Key:
# Conditions in all cases: modulator concentration 10 µM
# [1] = tested on: RAW-Dual (murine macrophage reporter line); test: NF-kB reporter (SEAP) activity fold change vs agonist alone; higher = enhanced NF-kB activity
# How it was run: (§1)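 RAW-Dual murine macrophage reporter cells were seeded at 50 000 per well in 384-well plates and pre-incubated 1 hour at 37 °C with compound pin-transferred to 10 μM final. After 1 hour, a PRR agonist was added and cells incubated overnight. Supernatant NF-κB (SEAP, QUANTI-Blue, 620 nm absorbance) and IRF (Lucia luciferase, QUANTI-Luc, luminescence) signals were divided by the mean agonist-only control on the same plate to give fold change. Two replicate plates were averaged, with errors by propagation.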
# [2] = tested on: RAW-Dual (murine macrophage reporter line); test: IRF reporter (Lucia luciferase) activity fold change vs agonist alone; higher = enhanced IRF activity
# How it was run: as §1
# [3] = tested on: RAW-Dual (murine macrophage reporter line); test: viability score (confluency relative to resting cells, overnight) (fraction); higher = more viable, active = viable (0.7 or more)
# How it was run: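 RAW-Dual macrophages in 384-well plates were treated overnight with compound at 10 μM final. IncuCyte imaging recorded confluency, and IncuCyte software built two confluency masks across every imaged well. The viability score expresses confluency relative to resting cells and was judged against a cutoff, which a compound met only if both masks exceeded 70% of resting cells.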
# [4] = agonist: CpG ODN 1826 0.5 ug/mL
Structure (SMILES),"NF-kB reporter [1, 4]",NF-kB reporter ([1]; agonist: LPS 0.1 ug/mL),NF-kB reporter ([1]; agonist: MPLA […]),IRF reporter ([2]; agonist: 3'3'-cGAMP 10 ug/mL),IRF reporter ([2]; agonist: LPS 0.1 ug/mL),IRF reporter ([2]; agonist: MPLA […]),viability score [3]
Cc1ccc(CSc2nc3sc4c(c3c(=O)n2-c2ccccc2)CC(C)(C)OC4)c(C)c1,0.984 ± 0.093,1.06 ± 0.075,0.91 ± 0.054,1.05 ± 0.039,1.41 ± 0.12,1.1 ± 0.21,1.02 (active)
O=c1c(O)c(-c2ccc(O)c(O)c2)oc2cc(O)cc(O)c12,1.06 ± 0.26,1.04 ± 0.093,1.47 ± 0.12,0.356 ± 0.021,1.08 ± 0.23,1.12 ± 0.14,0.982 (active)
CC1(C)CC(=O)c2sc(NC(=O)c3ccccc3)nc2C1,1.05 ± 0.078,1.08 ± 0.12,1 ± 0.036,0.807 ± 0.048,1 ± 0.13,1.02 ± 0.12,1 (active)
c1ccc(Nc2nc(Nc3ccccc3)nc(N3CCCCC3)n2)cc1,0.605 ± 0.04,1.01 ± 0.062,0.977 ± 0.064,1.05 ± 0.053,1.53 ± 0.15,1.22 ± 0.2,0.995 (active)
CCC(Oc1ccccc1)C(=O)Nc1cc([N+](=O)[O-])ccc1C (configuration not stated),0.91 ± 0.059,0.865 ± 0.073,0.987 ± 0.036,0.902 ± 0.042,0.997 ± 0.11,0.973 ± 0.14,1 (active)
CCC(C)n1ncn(-c2ccc(N3CCN(c4ccc(OC[C@H]5CO[C@](Cn6cncn6)(c6ccc(Cl)cc6Cl)O5)cc4)CC3)cc2)c1=O (some centres not stated),1.57 ± 0.47,1.04 ± 0.057,1.1 ± 0.089,0.921 ± 0.044,1.2 ± 0.14,1.32 ± 0.13,0.994 (active)
O=C(CSc1ccc2ccccc2n1)NC1=NCCS1,0.89 ± 0.051,0.986 ± 0.062,0.972 ± 0.06,0.968 ± 0.033,1.2 ± 0.077,0.958 ± 0.23,1.01 (active)
CN1C(=N)NC(=O)C1=Cc1cc(Br)cc(Br)c1O,0.879 ± 0.099,0.898 ± 0.09,0.954 ± 0.04,0.96 ± 0.069,0.951 ± 0.046,1.01 ± 0.11,0.998 (active)
COc1ccc(CNCc2cccc3ccccc23)c(OC)c1,0.108 ± 0.013,0.586 ± 0.065,0.607 ± 0.063,0.968 ± 0.076,1.21 ± 0.12,1.36 ± 0.22,0.354 (inactive)
CCCC1=NN2C(=N)C(=Cc3cccc(OCc4ccccc4F)c3)C(=O)N=C2S1,0.983 ± 0.12,0.999 ± 0.1,0.972 ± 0.061,0.964 ± 0.064,1.6 ± 0.16,1.17 ± 0.097,1.01 (active)
O=C(C=Cc1ccc(Br)cc1)c1c(-c2ccccc2)c2cc(Cl)ccc2[nH]c1=O,0.876 ± 0.068,0.792 ± 0.055,1.03 ± 0.099,0.858 ± 0.039,1.4 ± 0.09,1.5 ± 0.16,0.997 (active)
Br.O=S(=O)(c1ccc(-c2csc(Nc3ccc(Br)cc3)n2)cc1)N1CCCC1,0.814 ± 0.063,1.08 ± 0.099,0.858 ± 0.065,1.03 ± 0.034,1.37 ± 0.1,1.2 ± 0.16,1.01 (active)
NNC(=O)CN1C(=O)C2CC=C(Cl)CC2C1=O (configuration not stated),0.984 ± 0.062,0.976 ± 0.085,0.954 ± 0.035,0.999 ± 0.088,1.06 ± 0.058,0.917 ± 0.18,0.999 (active)
COCCOC(=O)C1=C(C)NC(=S)NC1c1ccccc1OC (configuration not stated),1.03 ± 0.098,0.995 ± 0.056,0.956 ± 0.11,0.964 ± 0.039,1.38 ± 0.095,1.19 ± 0.22,1.01 (active)
CCCC(=O)OCOC(=O)C1=C(C)NC(C)=C(C(=O)OC)C1c1cccc(Cl)c1Cl (configuration not stated),0.752 ± 0.068,0.888 ± 0.064,1.07 ± 0.11,0.995 ± 0.048,1.18 ± 0.14,1.16 ± 0.16,1 (active)
O=C(CCCN1C(=O)c2cccc3cccc(c23)C1=O)NCCO,1.04 ± 0.061,0.976 ± 0.078,0.963 ± 0.025,1 ± 0.072,1.12 ± 0.052,1.05 ± 0.1,0.995 (active)
Oc1ccc(N=Cc2ccccc2F)cc1,0.861 ± 0.099,0.887 ± 0.079,1.1 ± 0.064,0.304 ± 0.012,0.686 ± 0.028,1.36 ± 0.14,0.879 (active)
O=C(Oc1coc(CSc2ncccn2)cc1=O)c1ccc([N+](=O)[O-])cc1,0.972 ± 0.16,1.15 ± 0.13,1.03 ± 0.15,0.996 ± 0.03,1 ± 0.22,1.03 ± 0.1,0.986 (active)
COC(=O)C1=C(C)NC(C)=C(C(=O)OC)C1c1ccc(-c2ccc(Cl)cc2Cl)o1,1.01 ± 0.081,0.943 ± 0.064,0.922 ± 0.092,0.872 ± 0.022,1.23 ± 0.11,1.22 ± 0.22,1.02 (active)
COc1ccc2c(c1)c(=O)oc1cc(OCc3cccc(C(F)(F)F)c3)ccc12,1.03 ± 0.076,1.01 ± 0.1,1.04 ± 0.027,0.998 ± 0.047,0.97 ± 0.046,1.11 ± 0.11,0.995 (active)
COC(CNC(=O)c1cccc(Cl)c1)c1ccccc1C (configuration not stated),0.774 ± 0.038,0.876 ± 0.092,0.958 ± 0.075,0.965 ± 0.059,1.22 ± 0.23,1.37 ± 0.34,0.999 (active)
Nc1ncnc2c1ncn2[C@@H]1O[C@H](CO)[C@@H](O)[C@H]1O,1.03 ± 0.08,1.13 ± 0.079,1.17 ± 0.11,1.22 ± 0.25,0.879 ± 0.03,0.852 ± 0.11,1 (active)
CC(=O)N1N=C(c2ccc(N(C)C)cc2)CC1c1ccccc1 (configuration not stated),0.932 ± 0.08,1.04 ± 0.073,1.01 ± 0.047,0.794 ± 0.048,1.01 ± 0.042,1.1 ± 0.072,1 (active)
C[C@@H](Oc1cc(-c2cnn(C3CCNCC3)c2)cnc1N)c1c(Cl)ccc(F)c1Cl,0.149 ± 0.026,0.423 ± 0.2,1.47 ± 0.12,0.0546 ± 0.0028,0.165 ± 0.074,0.128 ± 0.02,0.0221 (inactive)
CCC(=O)Nc1ccc(S(=O)(=O)N2CCSC(c3ccccc3C)CC2)c(C)c1 (configuration not stated),0.688 ± 0.045,0.88 ± 0.11,0.937 ± 0.087,0.412 ± 0.018,0.996 ± 0.085,0.988 ± 0.17,0.994 (active)
Cc1ccc(-n2ncnc2-c2ccccc2C)cc1Cl,0.759 ± 0.064,0.787 ± 0.044,1.14 ± 0.11,0.777 ± 0.052,1.48 ± 0.12,1.65 ± 0.21,0.996 (active)
